# Smad3 FoxH1 inh = Smad3/FoxH1 peptide binding inhibitors, primary screen, biochemical, TR-FRET | TR-FRET Smad3/Dy647-FoxH1 peptide binding, europium anti-His | inhibition, % at 25 µM | 0.29% of 88,000 active;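 active = compounds that reduce the energy-transfer binding signal between the protein and its labelled peptide by more than half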;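 also: 0% = Smad3 plus labelled peptide maximal FRET and 100% = peptide-only background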
# ERa coact pot = enhancers of ERα–SRC-1 coactivator binding, primary screen, biochemical, TR-FRET, ERα LBD, low estradiol | 1.3% of 86,000 active | TR-FRET ERalpha-LBD/SRC-Cy5 coactivator binding, 2 h; 100 = basal binding, no effect | Estrogen receptor (Homo sapiens), P03372 | AID 639, 2007 | coactivator binding (% of control), % at 25.6 µM; in the data active = activity above about 200%;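 also: binding measured in presence of low estradiol as agonist stimulus; 0% = peptide alone without receptor and 100% = receptor with peptide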
# ERb SRC1 inh = inhibitors of ERβ-SRC1 coactivator interaction, primary screen, biochemical, TR-FRET, ERβ LBD, SRC-1 peptide; Estrogen receptor beta (Homo sapiens), Q92731; TR-FRET ER-beta LBD / SRC1-Cy5 peptide binding; receptor agonist-loaded with 1 µM estradiol; inhibition, % at 25.6 µM; 1.3% of 86,000 active; AID 633, 2007;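 active = compounds whose percent inhibition of the receptor-coactivator binding signal exceeds about 50% in the single-dose screen, limit read from the data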;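 also: 0% = receptor plus peptide wells without compound and 100% = peptide-only wells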
# Target sequence (Q92731 whole entry, looked up, the tested form may be a part): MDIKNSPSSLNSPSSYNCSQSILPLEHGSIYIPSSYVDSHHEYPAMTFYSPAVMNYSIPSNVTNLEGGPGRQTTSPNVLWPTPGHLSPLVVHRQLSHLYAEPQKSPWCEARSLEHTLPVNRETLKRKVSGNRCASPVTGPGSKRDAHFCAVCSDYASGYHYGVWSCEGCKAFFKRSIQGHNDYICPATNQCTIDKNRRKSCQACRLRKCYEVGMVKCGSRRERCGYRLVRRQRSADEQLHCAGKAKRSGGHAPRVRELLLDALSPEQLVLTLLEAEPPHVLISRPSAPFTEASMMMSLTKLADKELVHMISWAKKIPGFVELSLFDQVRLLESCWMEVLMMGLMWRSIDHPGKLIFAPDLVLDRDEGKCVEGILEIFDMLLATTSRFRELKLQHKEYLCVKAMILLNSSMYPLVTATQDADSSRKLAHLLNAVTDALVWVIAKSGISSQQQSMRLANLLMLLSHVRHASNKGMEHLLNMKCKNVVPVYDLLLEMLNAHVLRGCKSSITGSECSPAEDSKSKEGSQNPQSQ
# ERa SRC1 inh = ERα–SRC-1 coactivator interaction inhibitors, primary screen, biochemical, TR-FRET, ERα LBD, estradiol-bound; TR-FRET ER-alpha LBD / SRC-1 peptide; inhibition, % at 25.6 µM; 1.7% of 86,000 active; in the data active = inhibition above about 50%;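 also: 0% = receptor plus peptide control and 100% = peptide only without receptor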
# FAK blocker = FAK kinase inhibitors, primary screen, biochemical | Focal adhesion kinase 1 (Homo sapiens), Q05397 | biochemical FAK kinase activity assay | inhibition, %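 (tested at 7 µM)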 | 0.84% of 97,000 active; in the data active = inhibition above about 19%;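 also: 0% = DMSO and 100% = reference compound high control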
# * marks the source's active call; other numbers are inactive results; nt = no result shown; [ ] = another dose, or the depositor's remark. Rows were chosen to be rich in hits. Some 3.3% of all compounds tested hit in one or more screens of this group.
SMILES,Smad3 FoxH1 inh,ERa coact pot,ERb SRC1 inh,ERa SRC1 inh,FAK blocker
COc1cc2ccc([C@H](C)NCC#N)cc2cc1OC,6.4,nt,nt,nt,nt
CCOC(=O)c1[nH]c(C)c(C(=O)c2ccc(C)cc2)c1C,-0.8,114.7,0.4,57.4*[fluorescence artefact?],1.6
Cc1ccc(S(=O)(=O)OC2CCN(C)CC2)cc1,14.0,nt,nt,nt,nt
O=S(=O)(O)c1cc(O)c2c(O)c(N=Nc3cccc4ccccc34)c(S(=O)(=O)O)cc2c1,2.7,nt,nt,nt,nt
Cc1nn(C)c(C)c1NC(=O)CSc1nc(C2CC2)nc2c1cnn2-c1ccccc1,-8.2,101.8,9.1,20.1,0.3
CN(C)c1nccc(Nc2ccccc2)c1C#N,-10.4,126.2,-11.6,99.2*[fluorescence artefact?],0.1
COc1ccc(C(=O)CSc2nc(N)nc(SC)c2C#N)cc1,16.0,480.3*[fluorescence artefact?],22.8,21.1,-1.1
Cc1cccc(Nc2cc(Cl)nc(SCC(=O)O)n2)c1C,7.7,nt,nt,nt,nt
CCN(CC)S(=O)(=O)c1cccc(-c2nnc(SCCCC(=O)c3ccc(F)cc3)o2)c1,-4.9,578.0*[fluorescence artefact?],27.4,0.9,-0.1
COc1ccc(NS(=O)(=O)c2ccc(S(=O)(=O)N3CCCC3)cc2)cc1Cl,nt,nt,nt,nt,-1.9
CC1CCN(S(=O)(=O)c2ccc(NC(=O)Cn3nnc(-c4ccccc4)n3)cc2)CC1,-3.0,126.3,76.0*[fluorescence artefact?],93.7*[fluorescence artefact?],9.4
CCn1c(CSc2nnc3ccccn23)nc2cc(C(=O)O)ccc21,-3.6,129.8,-0.5,2.0,6.7
C=CCn1c(=O)c2ccccc2n2c(SCc3nnc(-c4ccccc4Br)o3)nnc12,-3.1,70.8,35.4,51.6*[fluorescence artefact?],nt
Fc1cccc2sc(Nc3nnc(-c4ccccc4)o3)nc12,14.3,91.6,6.8,16.9,-9.7
O=C1c2cccc(O)c2C(=O)c2c(O[C@@H]3O[C@H](CO)[C@@H](O)[C@H](O)[C@H]3O)cccc21,70.3*,nt,nt,nt,nt
CN(C)C(=O)C1CCN(Cc2c[nH]c3ccccc23)CC1,12.0,nt,nt,nt,nt
Cc1cc2oc(=O)cc(CN3CCCc4ccccc43)c2cc1C,4.8,231.3*[fluorescence artefact?],7.7,5.6,nt
CCOC(=O)N1CCN(c2cc(NCCC(=O)O)c3c4c(onc24)-c2ccccc2C3=O)CC1,-7.7,51.0,65.0*[fluorescence artefact?],9.7,nt
C=CCn1c(Cc2cccs2)nnc1SCC(=O)Nc1ccc(C(=O)OCC)cc1,-4.3,112.2,-0.6,-1.7,-3.0
CC(C)(C)C(=O)Nc1ccc(N2CCCC2)cc1,-0.6,92.0,4.5,-4.8,3.8
Cc1ccc(N2C(=O)CS/C2=C(\C(Cl)=C(Cl)Cl)[N+](=O)[O-])cc1,52.2*,109.9,32.8,22.5,-0.2
O=C(O)c1cc(S(=O)(=O)Nc2ccc3oc(=O)sc3c2)ccc1O,-7.5,59.7,55.3*[fluorescence artefact?],42.8,0.9
C(=Nc1ccc2c(c1)Cc1ccccc1-2)c1ccccn1,2.5,nt,nt,nt,nt
CN(C)c1ccc(NC(=O)N2CCOCC2)cc1,-4.8,23.5,63.9*[fluorescence artefact?],43.3,4.7
O=C(O)CCCN1CCCCC1,-6.2,nt,nt,nt,nt
SMILES,Smad3 FoxH1 inh,ERa coact pot,ERb SRC1 inh,ERa SRC1 inh,FAK blocker
Cc1nc2sccn2c1-c1nc(C2CC2)c(C(=O)c2ccc3c(c2)NC(=O)CO3)s1,-8.1,67.0,53.4*[fluorescence artefact?],61.5*,nt
CN(C)c1ccc(-c2nnc(-c3ccc(S(=O)(=O)C(F)F)cc3)o2)cc1,2.6,241.1*,23.7,54.6*[fluorescence artefact?],3.3
CC(Oc1ccc(Cl)cc1Cl)c1nc(-c2ccc(NC(=O)c3cccnc3)cc2)no1 (stereo not given),-1.5,122.5,-8.8,-7.1,1.8
COc1ccc(C(=O)c2ccc(OC)c(OC)c2)cc1,-13.2,69.0,-1.4,-4.2,-2.0
CCn1c(CSc2nnc(-c3cccnc3)n2-c2ccccc2C)nc2cc(C(=O)O)ccc21,9.4,253.5*,24.9,1.1,-3.0
O=C(Nc1cc(N2CCOCC2)ncn1)Nc1cccc2ccccc12,-6.8,116.0,-17.4,-24.8,4.5
N#C/C(=C\c1cccc(Cl)c1)c1n[nH]c(Cn2cncn2)n1,4.4,128.7,-11.3,-0.4,-3.0
CCOc1cc2[nH]c(=S)n(CCc3ccc(OC)c(OC)c3)c(=O)c2cc1OCC,-8.4,62.2,30.9,56.7*[fluorescence artefact?],1.6
Cn1nc(CC(=O)Nc2ccc3c(c2)CCC3)c2ccccc2c1=O,-13.0,118.2,0.9,7.0,nt
Cc1ccccc1-c1nc(CS(=O)(=O)CC(=O)Nc2cc(F)ccc2F)c(C)o1,4.8,742.6*[fluorescence artefact?],2.5,-4.6,nt
O=C(NCc1ccco1)c1c2c(nc3ccccc13)CCC2,-2.1,20.6,92.0*[fluorescence artefact?],93.3*[fluorescence artefact?],nt
O=C(Nc1ccc(F)cc1)N1CCOCC1,5.7,108.0,-2.1,-9.7,-7.2
Cc1ccc(-c2cc3c(nn2)-c2ccccc2C3=O)cc1,26.4,60.5,37.0,63.2*[fluorescence artefact?],nt
CCNC(=S)N/N=C1\C(=O)c2cccc3cccc1c23,nt,nt,nt,nt,3.2
CCC(=O)NCCn1c(C)cc2ccccc21,-1.1,79.9,-1.8,-4.9,-6.6
Nc1c(S(=O)(=O)O)cc(Nc2cccc(S(N)(=O)=O)c2)c2c1C(=O)c1ccccc1C2=O,29.5,nt,nt,nt,nt
CCN(CC)CCc1c(C)[nH]c(C(=O)OCc2ccccc2)c1C,25.1,6.0,93.3*[fluorescence artefact?],96.5*[fluorescence artefact?],6.2
c1ccc(CNc2nc3ccccc3n3cnnc23)cc1,4.9,238.0*[fluorescence artefact?],6.5,4.5,-5.2
COc1ccc2cc1Oc1ccc(cc1)C[C@H]1c3c(cc(OC)c4c3Oc3cc5c(cc3O4)CCN[C@H]5C2)CCN1C,-2.3,nt,nt,nt,nt
CCn1c(=NC(=O)c2ccc(N3C(=O)CCC3=O)cc2)sc2c(OC)ccc(OC)c21,-124.3,403.1*,21.7,33.2,5.5
COc1ccc(C(C)C)cc1S(=O)(=O)Nc1ccc(Cl)cn1,5.4,133.6,73.8*[fluorescence artefact?],-1.5,-2.6
COc1cccc2cc3c(=O)n(-c4ccccc4)nc-3oc12,1.4,5.8,80.9*,99.2*[fluorescence artefact?],-7.8
O=C(Cc1ccccc1)Nc1ccc2oc(-c3ccncc3)nc2c1,10.3,299.3*[fluorescence artefact?],47.3,51.5*[fluorescence artefact?],nt
CC(=O)c1c(COC(=O)c2ccco2)nc2ccccc2[n+]1[O-],17.1,39.4,61.2*,63.6*,nt
CCc1ccc2c(c1)N(C[C@H](C)CN(C)C)c1ccccc1S2,-5.0,nt,nt,nt,nt
O=C1N2c3ccccc3CCc3cccc(c32)C1(O)C(F)(F)F (stereo not given),nt,nt,nt,nt,2.4
NCCC1([N+](=O)[O-])CCNCC1,15.8,nt,nt,nt,nt
O=C(Nc1ccc2c(c1)OCO2)C1Cc2ccccc2CN1S(=O)(=O)c1cccs1 (stereo not given),-5.8,59.9,41.1,79.0*[fluorescence artefact?],11.4
O=C(O)[C@@H](O)[C@@H](O)[C@H](O)C(=O)CO,1.9,nt,nt,nt,nt

# Compound activity from PubChem.
